Consider 39 compounds from PubChem BioAssay (NCI).

About 79,000 compounds went through this panel and 15% of them were active in at least one assay; those are over-represented in the sample as a whole. Activity calls are given as the source filed them. Rule as the data show it: active = growth inhibition above about 70%; inactive = the rest.

A short description of the experiment: NCI Yeast Anticancer Drug Screen. Data for the rad50 strain (AID 155).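 Also: 0% = growth of vehicle-only cultures of the same strain.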 Conditions: S. cerevisiae rad50 strain growth inhibition; at 50.0 µM (retest, dose inferred, filed as 5.0); active compounds read high. The method in brief:
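DNA repair mutant yeast, compound exposure, growth read-out; inhibition is taken relative to vehicle.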
As for `CNS(=O)(=O)c1ccccc1C=C(c1ccccc1)c1ccccc1`, the growth inhibition was 90% (active). Under `CC(C)c1cc(C(C)C)c(Cl)c(Cl)c1O` (tested in a mixture with another compound) stands 44% (inactive); under `Nc1cccc2cccnc12`, 72% (active). The same measure for `C[n+]1c(/C=C/c2ccc(N3CCCC3)cc2)sc2ccccc21`: 98% (active).

Turning to `Nc1cn(C2OC(CC(c3ccccc3)(c3ccccc3)c3ccccc3)C(O)C2O)c(=O)[nH]c1=O` (centres undefined), the growth inhibition is 99% (active).

With `c1ccc(Cn2nnc(-c3ccccc3)c2-c2ccccc2)cc1`, the growth inhibition is 90% (active).

For the compound `CCCCCC(CCCCC)OC(=O)CCN(CCCCC)CCCCC`, the growth inhibition was 81% (active). As to `C=CCC1(OC(C)=O)CC2C(=O)C(=O)C(C1)N2OC(=O)c1ccccc1` (centres undefined), the growth inhibition is 95% (active).

With `C=CS(=O)(=O)c1ccc([N+](=O)[O-])cc1`, the growth inhibition is 98% (active).

For the compound `Cc1ccc(S(=O)(=O)Oc2ccc(C(C)(C)C)cc2Cl)cc1`, the growth inhibition is -11% (inactive). The same measure for `O=C(CCl)N1CCN(C(c2ccccc2)c2ccccc2)CC1`: 96% (active); for `Oc1ccc2ccccc2c1.[Cu+2]`: 20% (inactive).

Take `NS(=O)(=O)c1ccc(NC(=O)Cc2nc3ccccc3s2)cc1`: the growth inhibition was 99% (active). Under `O=C(COc1ccc(Cl)cc1)OCCO` stands 0% (inactive); under `NC(=Nc1ccccc1)SCc1ccc([N+](=O)[O-])cc1`, 67% (inactive). The same measure for `N[C@@H]1CCCC[C@@H]1N.O=C([O-])CN(CP(=O)([O-])[O-])CP(=O)([O-])[O-].[Pt+2]`: 89% (active). On to `C/C=C(\C)CC/C=C/CO[Si](C)(C)C(C)(C)C`, for which the growth inhibition was -19% (inactive). Under `CCOC(=O)c1cnc2cc3cccccc3n2c1=O` stands 62% (inactive); under `C(=N\NC1=NCCN1)/c1ccc(-c2cn3cc(/C=N/NC4=NCCN4)ccc3n2)cc1`, 99% (active); under `CC(CN(C)C)C(/C=C/c1ccc(F)cc1)=N\Nc1ccccc1` (centres undefined), 51% (inactive).

Regarding `O=C1C(Sc2ccc3ccccc3c2)=C(Sc2ccc3ccccc3c2)C(=O)c2ccccc21`, the growth inhibition was 90% (active). Under `CC(O)c1cccnc1` (centres undefined) stands -8% (inactive); under `Cc1cccc2nc3nc(Cl)c(Cl)nc3n12`, 76% (active); under `CSc1cc2c(cc1N)Cc1cc(F)ccc1-2`, 73% (active).

With `CC(C)C1=CC23CCC4C(C)(C(=O)O)CCCC4(C)C2CC1c1c(O)ccc(O)c13` (centres undefined), the growth inhibition was 98% (active).

Regarding `C=CCNC(=S)N/N=C(\CCC)c1ccccn1`, the growth inhibition is 95% (active). Under `C#CC(C)(C)OC(C)=O` stands 26% (inactive); under `Cc1cc(N2C(=O)CSC2=S)c([N+](=O)[O-])cc1C`, 99% (active). Under `Cc1[nH]c(=O)[nH]c(=O)c1CN(C)Cc1cc(Cl)cc(Cl)c1O` stands 70% (active); under `CCCCC(CC)C(O)C(=O)O` (centres undefined), 30% (inactive). Under `CCOCCOc1ccc(OCCOCC)cc1` stands -13% (inactive). `O=C(O)c1ccc(C(=O)c2ccccc2C(=O)O)cc1`: the growth inhibition was -4% (inactive). The same measure for `CCCCCCCCCCCCCCNC(=O)CCC(NC(=O)c1ccc(N(C)Cc2cnc3nc(N)nc(N)c3n2)cc1)C(=O)NCCCCCCCCCCCCCC` (centres undefined): 94% (active); for `C=C1C(=O)C23OC2C1CCC(=O)C1(C)CC[C@H](OC(C)=O)C(C)(C)[C@H]1CC3O` (some centres undefined): 79% (active); for `CCCCCCCCCCC(NC(C)=O)(C(=O)OCC)C(=O)OCC`: 98% (active). Under `ClC(Cl)(Cl)/C=C/c1cnc2ccccc2n1` stands 99% (active); under `CCc1nc(N)nc(N)c1-c1ccc(N(C)Cc2ccccc2)c([N+](=O)[O-])c1`, -13% (inactive); under `O=C(COC(=O)C(c1ccccc1)c1ccccc1)c1ccc(Br)cc1`, 28% (inactive).

Regarding `OCCN1COc2cc3c(cc2C1)OCN(CCO)C3`, the growth inhibition was 11% (inactive).
